# A selection: hits, their analogues and other compounds. The true share with any hit is near 13%.
# G9a block – qHTS Assay for Inhibitors of Histone Lysine Methyltransferase G9a | Histone-lysine N-methyltransferase EHMT2 (Homo sapiens), Q96KQ7 | G9a H3K9 monomethylation, AlphaScreen, 2 h | Potency, µM (doses to about 102 µM), for the others: at the highest dose activity, negative = inhibition, hits mostly inhibitors | 350,000 compounds, 8.8% hits | AID 504332, 2011; further: potency means the concentration at half of the fitted maximal effect; on the % scale 0 is the no-effect control and ±100 the full control effect; nearly all actives have a fitted effect of over 75% in size
# Target sequence (Q96KQ7 913-1193 limits assumed): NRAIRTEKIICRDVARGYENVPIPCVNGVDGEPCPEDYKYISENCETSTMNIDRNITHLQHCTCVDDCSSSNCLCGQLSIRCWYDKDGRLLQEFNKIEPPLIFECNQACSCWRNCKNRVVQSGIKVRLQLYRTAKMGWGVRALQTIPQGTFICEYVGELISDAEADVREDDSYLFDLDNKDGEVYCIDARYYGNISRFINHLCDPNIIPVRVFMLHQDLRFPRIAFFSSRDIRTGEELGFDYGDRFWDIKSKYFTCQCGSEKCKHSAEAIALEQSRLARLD
#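 G9a (20 nM) was preincubated 15 min with compound, then reacted 2 h at room temperature with 500 nM biotin-H3K9 peptide and 20 µM SAM. Monomethyl-H3K9 detected by AlphaScreen using anti-H3K9me1 antibody.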
# miR-21 act – qHTS Assay for Modulators of miRNAs and/orActivators of miR-21; HeLa miR-21 FLuc reporter, luciferase, 48 h; Potency, µM (series often up to 38.3 µM), for inactives: at the top dose activity change, positive = activation, hits mostly activators; 340,000 tested, under 10 active;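 further: % of control where 0% means no effect; miR-21 action dims this reporter so a rising signal means less miR-21 action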
#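 Compounds were titrated across several concentrations (up to approximately 40 uM) and incubated 48 hours with HeLa miR-21-FLuc reporter cells (miR-21 target sequence downstream of FLuc, endogenous miR-21). Readout was firefly luciferase luminescence after lytic detection reagent.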
# Sfp inh – qHTS Assay for Inhibitors of Bacillus subtilis Sfp phosphopantetheinyl transferase (PPTase); 4'-phosphopantetheinyl transferase ffp (Bacillus subtilis), Q9F4F7; Biochemical Sfp PPTase activity, qHTS; Potency, µM, without a hit: largest response in the series, negative = inhibition, most hits filed as inhibitors; 310,000 compounds, 3.5% hits;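 further: the enzyme is Sfp with the accession as filed and its product quenches rhodamine fluorescence; potency means the concentration at half of the fitted maximal effect; 0% = enzyme reaction without inhibitor and -100% = no enzyme wells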
#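 Compounds were incubated with enzyme (final 15 nM) for 15 min at room temperature before substrate addition started the reaction. Fluorescence at 525 nm excitation, 598 nm emission was recorded immediately and after 30 minutes.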
# ALDH1A1 block – qHTS Assay for Inhibitors of Aldehyde Dehydrogenase 1 (ALDH1A1); 220,000 compounds, 7.3% hits; Purified ALDH1A1, NADH fluorescence, propionaldehyde substrate; AID 1030, 2008; Potency, µM (series often up to 75.3 µM), for the others: top-dose activity, negative = inhibition, actives largely listed as inhibitors; Aldehyde dehydrogenase 1A1 (Homo sapiens), P00352; active means well fitted inhibition curve with a large enough effect, not every such curve was filed as active; inconclusive means small, poorly fitted or top-dose-only effect, or another doubt; inactive means no such curve, though single readings can be large or run the other way;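 further: potency means the concentration at half of the fitted maximal effect; plate controls were no enzyme wells and a reference inhibitor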
# KDM4E inh – qHTS Assay for Inhibitors of Human Jumonji Domain Containing 2E (JMJD2E). Lysine-specific demethylase 4E (Homo sapiens), B2RXH2. JMJD2E catalytic domain, FDH-coupled NADH fluorescence (FDH is formaldehyde dehydrogenase). Potency, µM (series often up to 57.1 µM), for inactives: top-dose activity change, negative = inhibition, actives largely listed as inhibitors. 230,000 compounds, 1.6% hits; active means well fitted inhibition curve with a large enough effect, not every such curve was filed as active; inconclusive means small, poorly fitted or top-dose-only effect, or another doubt; inactive means no such curve, though single readings can be large or run the other way;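 further: potency means the concentration at half of the fitted maximal effect; 0% = wells with enzyme and -100% = buffer wells without enzyme; nearly all actives have a fitted effect of over 50% in size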
# Target sequence (B2RXH2 1-337 limits assumed): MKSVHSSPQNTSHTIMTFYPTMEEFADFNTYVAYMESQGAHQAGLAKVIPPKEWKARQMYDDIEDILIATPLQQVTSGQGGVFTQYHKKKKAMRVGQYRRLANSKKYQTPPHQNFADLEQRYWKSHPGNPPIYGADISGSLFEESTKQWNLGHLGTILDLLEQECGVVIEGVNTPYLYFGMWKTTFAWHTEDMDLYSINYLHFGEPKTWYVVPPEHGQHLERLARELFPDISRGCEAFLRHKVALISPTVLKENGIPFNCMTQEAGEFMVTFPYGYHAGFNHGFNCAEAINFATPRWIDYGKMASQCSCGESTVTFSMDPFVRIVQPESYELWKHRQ
# Lamin A splicing – qHTS Assay for Modulators of Lamin A Splicing | HeLa LMNA splicing GFP/RFP minigene ratio, 48 h | Potency, µM (doses to about 46.1 µM), without a hit: at the top dose ratio change, negative = inhibition, most hits filed as inhibitors | 200,000 compounds, 0.01% hits | AID 1487, 2009; active means well fitted inhibition curve with a large enough effect in the signal ratio, with a control signal flat, not every such curve was filed as active; inconclusive means small, poorly fitted or top-dose-only effect, or effect the other way, or a change in a side signal; the % refers to the signal ratio; further: potency means the concentration at half of the fitted maximal effect; on the % scale 0 is the no-effect control and ±100 the full control effect
#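 S3 HeLa cells stably expressing lamin A-EGFP splicing minigene plus DsRed2, 600 cells/well, 48 h compound exposure at 37C. Laser-scanning cytometry; analysed as GFP (500-530 nm)/RFP (575-640 nm) total intensity ratio; 0.5% DMSO vehicle.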
# The depositor's hits bear a star; ? = inconclusive; nt = not tested or not shown; [ ] = another dose, or the depositor's remark. Unless noted, the call rests on the fitted dose curve; in most records, active means well fitted curve in the direction sought with a large enough effect; inconclusive means small, poorly fitted or top-dose-only effect, or another doubt; inactive means no such curve, though single readings can be large; an effect the other way counts as inactive or inconclusive.
SMILES,G9a block,miR-21 act,Sfp inh,ALDH1A1 block,KDM4E inh,Lamin A splicing
CCCCNc1c([N+](=O)[O-])cc(C(=O)O)cc1[N+](=O)[O-],10%[59 µM],-18%,11%,-1%,0%,6%
COc1cccc(C(=O)NC(=S)Nc2ccc3c4c(cccc24)CC3)c1,23%[0.501 µM],-15%,-12%,14µM*,-1%,11%[0.0737 µM]
CCCCCCCc1cc2c(cn1)C(=O)C(C)(OC(C)=O)C(O)=C2Cl (configuration not stated),nt,nt,1%,?,6%,nt
Cc1ccc(C(=O)c2oc3ccccc3c2NC(=O)Cc2ccccc2)cc1,43%[59 µM],-15%,nt,nt,nt,nt
Cc1cccc(-n2c3nc(=O)[nH]c(=O)c-3cc3cc([N+](=O)[O-])ccc32)c1,50µM*,18%,-18%,5%,?,?
O=C1c2ccccc2NC(c2cn[nH]c2-c2ccccc2)N1O (configuration not stated),?,-12%,4%,2%,?,0%
CSc1nc(N2CCOCC2)c2c(c1C#N)CCCCC2,-16%,-3%,-3%,22µM*,-16%,-6%
CCOc1cc(/C=N/Nc2nc(Nc3ccccc3)nc(N3CCCCC3)n2)ccc1OCC(=O)O,?,0%,4%,6%,-12%,nt
Fc1cccc(CSc2ccc(-c3cccs3)nn2)c1,8%[59 µM],-65%,nt,nt,nt,nt
COc1cc2c(=O)c(C(=O)c3ccc(C)c(C)c3)cn(Cc3ccccc3F)c2cc1OC,-18%[59 µM],-9%,nt,nt,nt,nt
Cc1nc(C)c(C(=O)Nc2ccc(Oc3ccccc3)cc2)o1,-16%[59 µM],-3%,1%,32µM*,-2%,?
N#CC1=C(S)N(c2ccc(F)cc2)C(c2ccco2)NC1=O (configuration not stated),8.9µM*,4%,22µM*,?,-9%,-10%[46 µM]
CCOC(=O)COn1c(-n2nc(C)cc2C)nc2ccccc2c1=O,22%,5%,4%,nt,nt,nt
Cc1ccc(-c2cc(C(=O)Nc3cccc(S(=O)(=O)N(C)C)c3)c3ccccc3n2)o1,8.9µM*,1%,50µM*,nt,nt,nt
Cc1cccc(Cn2cc(/C=C/[N+](=O)[O-])c3ccccc32)c1,-10%[59 µM],?,-7%,?,-8%,?
COc1ccc(Br)cc1/C=N/N1CCN(Cc2ccccc2Cl)CC1,11%[0.501 µM],-2%,12%,nt,nt,nt
Cc1cccc(NC(=O)c2cccc(N3C(=O)C4C5C=CC(C6CC56)C4C3=O)c2)c1 (configuration not stated),nt,21%,3%,nt,nt,nt
COc1ccc(S(=O)NC2CCCCC2)c(OC)c1C (configuration not stated),32µM*,0%,50µM*,-12%,-11%,0%
Cc1cc(/C=c2/sc3nc4ccccc4n3c2=O)c(C)n1-c1ccccn1,?,27%,-23%,13µM*,?,-5%
CCOC(=O)c1ccc2c(c1)nc(SCC(=O)c1cc3ccccc3o1)n2CC,79µM*,-25%,4%,?,-8%,-2%
CC(Oc1ccc2ccc(=O)oc2c1)C(=O)NC1CC(C)(C)NC(C)(C)C1 (configuration not stated),?,2%,8%,nt,nt,nt
COC(=O)CN1C(=O)CSc2ccc(S(=O)(=O)Nc3cccc(Br)c3)cc21,-27%[59 µM],0%,nt,nt,nt,nt
O=C(CCCn1cnc([N+](=O)[O-])n1)Nc1cccc2ccccc12,50µM*,-5%,-13%,-1%,-5%,-8%[46 µM]
CCN(CC)S(=O)(=O)c1ccc(C(=O)NCc2nnc(SCC(=O)OC)n2C)cc1,5%,-3%,13%,?,4%,?
CCC(=O)N(CC)C1=C(O)c2ccccc2C(=O)C1=O,1µM*,-3%,11µM*,22µM*,-8%,7%
SMILES,G9a block,miR-21 act,Sfp inh,ALDH1A1 block,KDM4E inh,Lamin A splicing
Cn1c(=S)[nH]c2scc(-c3cccs3)c2c1=O,10µM*,0%,?,22µM*,?,?
O=S1(=O)N[C@H]2CC[C@@H]3NS(=O)(=O)N[C@H]4CC[C@H](N1)N4S(=O)(=O)N23,nt,nt,nt,7%[13.5 µM],nt,nt
CC(=O)N(c1ccc2oc(=O)sc2c1)S(=O)(=O)c1ccccc1,25µM*,-2%,8.9µM*,-4%,-3%,?
CN(C)CCC(=O)c1cccc(Br)c1,2µM*,1%,?,0.04µM*,?,nt
CC(C)(C)CN1CCNC(=O)C1CC(=O)N1CCOc2ccccc2C1 (configuration not stated),50µM*,-1%,7%,?,?,nt
CCCOC(=O)c1ccc(NC(=O)c2c(Cl)ccc(Cl)c2OC)cc1,14%[59 µM],15%,10%,?,-5%,-18%
O=C(O)/C=C/C(=O)OC1CC2CCC1C2 (configuration not stated),-35%,0%,5%,nt,-13%,nt
Cc1cc(S(=O)(=O)N2CCN(c3ccccc3F)CC2)ccc1-n1cnnn1,50µM*,20%,-8%,nt,nt,nt
CNC(=S)N/N=C/c1cn(CCOc2ccccc2OC)c2ccccc12,8%[59 µM],11%,?,-3%,?,?
COCCNC(=S)Nc1cc(OC)c(OC)cc1C#N,-119%[59 µM],0%,79µM*,?,0%,nt
CCOc1ccccc1NC(=O)CN1C(=O)CC(c2ccc(OC)c(OC)c2)Sc2ccccc21 (configuration not stated),?,-19%,nt,nt,nt,nt
CCCC(=O)c1ccc(N2CCN(C(=O)c3ccccc3Br)CC2)c(F)c1,-7%[12.7 µM],9%,-13%,16µM*,-2%,?
CC(NC(=O)c1ccc(NC(=O)CC2SC(N3CCCC3)=NC2=O)cc1)c1ccc(F)cc1 (configuration not stated),-3%[12.7 µM],nt,nt,nt,nt,nt
O=c1nc2n(-c3ccccc3F)c3ccccc3cc-2c(=O)[nH]1,-21%[59 µM],-24%,nt,nt,nt,nt
N#CC1=C(S)N(c2ccccc2)C(c2ccco2)NC1=O (configuration not stated),28µM*,2%,?,-3%,3%,nt
O=C(c1ccco1)N1CCC2(CC1)CN(c1ccc(-c3ccccc3)cc1)C2,-1%[12.7 µM],nt,-1%,-8%,nt,nt
O=C(C[n+]1cccc(CNC(=O)c2ccc(OC(F)F)cc2)c1)Nc1ccc(F)cc1,-20%[59 µM],-2%,-4%,-1%,-7%,-3%
COCCn1c(NC(=S)NC(=O)C2CC2)cc(=O)[nH]c1=O,?,1%,22µM*,0.63µM*,-13%,?
CCCN1CCN(S(=O)(=O)c2ccc(-c3cc(C)no3)s2)CC1,?,4%,16%,nt,nt,nt
Cn1cc(Cl)c(-c2n[nH]c(=S)n2-c2ccc(F)cc2)n1,7.9µM*,-1%,-2%,5%,-6%,6%
